Experimental data as given in ChEMBL document CHEMBL3988442, “University of Dundee, Small-Polar-MMV Screening Library” (2021).
In all, about 53,000 compounds went through this assay and about 900 (1.7%) showed an effect of 50% or more. Many of the other results were omitted from the sample, so strong results are more common in it than they were.

Test system: Mycobacterium tuberculosis
Assay: Cornell - Phenotypic assay to identify agents that inhibit growth of Mycobacterium tuberculosis
Format: functional
Set-up: scale not given: direction of the effect not stated beside the values
Settings: 10 mM as filed; unlikely as a test dose

SMILES	Percent Effect
COCc1cc(N2CCc3onc(-c4cccc(OC)c4)c3C2)ncn1	25.42%
Cc1noc(C)c1C(C)NC(=O)N1CCN(c2cccs2)CC1 (centres undefined)	32.97%
Cc1nc(-c2ccnn2C)cc(C2CCCN(S(C)(=O)=O)C2)n1 (centres undefined)	29.58%
CCCn1nnnc1COc1ccc(C(=O)OC)cc1	2.105%
Cn1cnc2c1CCN(CCS(=O)(=O)c1ccc(Cl)cc1)C2	-6.56%
CCNC(=O)c1ccc(NC(=O)N(C)Cc2cccn2C)c(C)c1	26.39%
COc1cc(C)c(S(=O)(=O)CC(=O)N(C)C(C)C)cc1OC	1.501%
Cc1nc(N)ncc1C(=O)N1CCCC1(C)C(=O)N(C)C (centres undefined)	14.34%
COc1ccc(CC(=O)Nc2c(C)nc(N3CCOCC3)nc2C)cc1	3.579%
FC(F)(F)c1ccc(-c2cc(NC3CCNCC3)nc3[nH]ccc23)nc1	3.154%
Cc1ccccc1CN1CCC(NCC2CNc3ccnn3C2)CC1 (centres undefined)	54.71%
Cc1cc2nc(C(C)C)cc(N3CCC(O)CC3)n2n1	7.748%
O=C(N1CCCC(n2cncn2)C1)C1(c2cccc(F)c2)CCCC1 (centres undefined)	-7.361%
COc1ccc(OCc2cc(C(=O)N3CCOCC3)n[nH]2)c(Cl)c1	19.45%
O=C(C1CCOC1)N1C[C@@H]2CCN(C(=O)c3cscn3)[C@@H]2C1 (some centres undefined)	-35.62%
CCCn1cc(-c2cc(-c3cnc(OC)nc3)c(C#N)c(N)n2)c(C)n1	56.67%
O=C(O)c1cc(NS(=O)(=O)c2ccccc2F)ccc1N1CCSCC1	-53.64%
NC(c1ccccc1)c1ccc(OC(F)F)cc1 (centres undefined)	11.06%
Cc1nn(CC(C)C)cc1S(=O)(=O)N(C)Cc1nonc1C	22.09%
CC(C)Nc1cc(-c2c[nH]nc2C2CCN(C(=O)C3CC3)C2)ccn1 (centres undefined)	31.29%
CNC(=O)c1cc(C)nc(C2(C)CCCN2c2cc(C)ncn2)n1 (centres undefined)	-3.041%
O=C(Cc1noc2ccccc12)N1CCCC1c1noc(C2CC2)n1 (centres undefined)	0.3643%
COCc1noc(-c2ccc(N(C)Cc3ncccc3C)nc2)n1	3.239%

SMILES	Percent Effect
CC(=O)N1CCN(Cc2ccc(OCc3nccn3C)cc2)CC1	-16.77%
COc1ccc2c(c1)C(=O)N(C)C1(CCN(CC=C(C)C)CC1)N2	0.8841%
CS(=O)(=O)CCCC(=O)Nc1cc(-c2cccc(F)c2F)n[nH]1	-2.681%
CCN1CCCC(NC(=O)CCn2c(C(F)F)cc3cccnc32)C1 (centres undefined)	6.84%
COCC(=O)N1CCCC(c2cc(C(F)F)n3ncnc3n2)C1.Cl (centres undefined)	-7.323%
CC(C)Oc1cccc(-c2nc3c([nH]2)CCCNC3=O)c1	-4.933%
Cc1cnc(-c2nc(O)c3c(n2)CN(C(=O)CC2CCCC2)CC3)cn1	2.725%
Cc1nc(C)c(C(=O)N2CCc3nnc(C4CCCCN4C)n3CC2)s1 (centres undefined)	54.31%
COc1cccc(OC2CN(C(=O)c3ccnc(OC)c3)C2)c1	17.3%
Cc1cc(CN2C[C@@H]3COC[C@@H](C(=O)N4CCCCO4)[C@@H]3C2)oc1C.O=C(O)C(F)(F)F	19.33%
O=C(CCn1c(C(F)F)cc2cccnc21)NC1CCCC1	-12.05%
COCCC(=O)Nc1ccnn1-c1ccccc1	-2.555%
NC(=O)c1cn2cc(-c3ccccc3Cl)n(CC3CC3)c(=O)c2n1	14.04%
O=C(c1csc(-c2cnccn2)n1)N1CCCC1Cn1cccn1 (centres undefined)	-12.16%
COC(=O)N1CCC(Nc2ccc(Cl)c(C#N)n2)C1 (centres undefined)	21.5%
CC(C)COC(=O)N1CC(=O)N(CCCc2ccccc2)CC(O)C1 (centres undefined)	6.947%
COc1cc(OC)cc(-c2noc(CC(N)c3ccccc3)n2)c1 (centres undefined)	63.98%
CCc1ccc(S(=O)(=O)Nc2cnc(N3CCOCC3)nc2)cc1	24.89%
O=S1(=O)C[C@@H]2[C@H](C1)N(Cc1cc(Cl)cc(Cl)c1)CCN2CC1CC1	85.08%
Cc1ccccc1CN1CCCN(S(=O)(=O)N(C)C2CCCCC2)CC1	58.2%
CCn1nc(C)cc1C(=O)NCc1cc(N(C)C)nc2ccccc12	34.42%
CCC(=O)c1ccccc1NN1c2ccccc2C(=O)C1(C)OC (centres undefined)	13.72%
COc1cc(NCc2ccncc2)c(-c2nn[nH]n2)cc1OC	96.19%

SMILES	Percent Effect
Cc1cnc(NC(=O)N2CCCC2)s1	13.69%
Cc1ncc(CN(C)C)c(C2CCCN2c2ncccn2)n1 (centres undefined)	3.651%
Cc1nccc(CC2COCCN(c3cnccn3)C2)n1 (centres undefined)	-7.582%
Cc1nn2c(N3CCC(O)CC3)cc(-c3ccccc3)nc2c1C	72.96%
CNc1ccc(C2CN(c3cc(C)nc(N)n3)CCO2)nc1 (centres undefined)	24.16%
COc1cc(C(=O)Nc2nc(C)no2)ccc1C	102.2%
CC(C)c1ccc(NC(=O)Cn2cc(I)cn2)cc1	64.63%
Cc1c(CNCc2nn(-c3ccccc3)c3c2CCC3)cc(C#N)n1C	0.6388%
CCOCC(O)CN1CCN(C(=O)c2ccncc2)CC1 (centres undefined)	18.36%
COc1cccc(N2CCN(Cc3ccc4[nH]ccc4c3)CC2=O)c1	56.6%
CCC(C)N(C)C(=O)Nc1ccc(N2CCSCC2)cc1C (centres undefined)	109%
CCn1nc(C)c2nc(C)nc(NCCc3ccccc3)c21	18.42%
CC(=O)N1CCC1c1nc(-c2ccc(C)s2)no1 (centres undefined)	7.935%
CCn1cnnc1CNC(=O)N1CCC(O)CC1	-20.2%
O=C(CC1CCN(c2cccnn2)CC1)NCCO	12.72%
Cc1cn2nc(Sc3nnnn3C)sc2n1	-10.32%
COC(=O)CCc1c(C)nn(-c2nc(C)cc(=O)[nH]2)c1C	23.13%
O=C(c1cc(-n2cccn2)ccn1)N(CC1CCC1)CC(F)(F)F	16.8%
COC(=O)C(c1cc(F)ccc1F)N(C)C(=O)c1ccccn1 (centres undefined)	0.1474%
CCn1cc(NC(=O)CN2CCC(Oc3ccc(F)cc3)CC2)c(C)n1.Cl	59.25%
O=C(CSC1CCc2ccccc2NC1=O)NC1CC1 (centres undefined)	-0.1015%
Cc1cc(CNCc2c(C)n(CC(C)C)c3ccccc23)[nH]n1	57.75%
COc1ccccc1CNCc1nn(-c2ccccc2)c2c1CCC2	75.02%
